Laboratory results reported in PubChem BioAssay AID1159580 (chemical genetic matrix, 2015).
In all, about 5,500 compounds went through this assay and about 2,000 (36%) were called active. Another 18% or so got no clear call; they are omitted. No stated cut-off is given here; in the data, active means normalized growth mostly below about 0.91 (no sharp cut-off); inconclusive means no clear call, values can overlap the other calls; inactive means mostly above about 0.92. The list shows a part of the results.

Test: chemical genetic growth profiling, strain panel (AID 1159580);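 further: tested at 20 µM; growth read once vehicle control cultures reached saturation at 30 °C; 1 = growth at the plate median or of vehicle wells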
Details: S. cerevisiae deletion strains, growth OD

Measured: normalized growth

COc1cc(O)c(C(=O)/C=C/c2ccc(O)c(OC)c2)c(OC)c1
active: locus YAL026C, strain drs2, stronger effect = lower value 0.896 | locus YDR392W, strain spt3, stronger effect = lower value 0.532 | locus YEL003W, strain gim4, stronger effect = lower value 0.82 | locus YER155C, strain BEM2 (second series), stronger effect = lower value 0.83 | locus YFR010W, strain ubp6, stronger effect = lower value 0.899 | locus YGL253W, strain hxk2, stronger effect = lower value 0.877 | locus YJL164C, strain tpk1, stronger effect = lower value 0.889 | locus YMR058W, strain fet3, stronger effect = lower value 0.812 | locus YNL071W, strain lat1, stronger effect = lower value 0.877
inactive: locus YAL021C, strain ccr4, stronger effect = lower value 0.948 | locus YAL030W, strain snc1, stronger effect = lower value 0.972 | locus YBL061C, strain skt5, stronger effect = lower value 0.983 | locus YBR009C, strain hhf1, stronger effect = lower value 0.948 | locus YBR023C, strain chs3, stronger effect = lower value 0.979 | locus YBR171W, strain sec66, stronger effect = lower value 0.971 | locus YBR231C, strain swc5, stronger effect = lower value 0.951 | locus YBR279W, strain paf1, stronger effect = lower value 0.989 | locus YCL011C, strain gbp2, stronger effect = lower value 0.947 | locus YCL016C, strain dcc1, stronger effect = lower value 0.981 | locus YCL061C, strain MRC1, stronger effect = lower value 0.984 | locus YCL069W, strain vba3, stronger effect = lower value 0.972 | locus YCR088W, strain abp1, stronger effect = lower value 0.976 | locus YDL005C, strain med2, stronger effect = lower value 0.976 | locus YDL040C, strain nat1, stronger effect = lower value 0.975 | locus YDR001C, strain nth1, stronger effect = lower value 0.98 | locus YDR069C, strain doa4, stronger effect = lower value 0.907 | locus YDR137W, strain rgp1, stronger effect = lower value 0.947 | locus YDR159W, strain sac3, stronger effect = lower value 0.941 | locus YDR195W, strain ref2 0.972 | locus YDR297W, strain sur2, stronger effect = lower value 0.975 | locus YDR334W, strain swr1, stronger effect = lower value 0.936 | locus YDR335W, strain msn5, stronger effect = lower value 0.973 | locus YEL037C, strain rad23, stronger effect = lower value 0.949 | locus YEL061C, strain CIN8 (second series), stronger effect = lower value 0.977 | locus YER015W, strain faa2, stronger effect = lower value 0.973 | locus YER016W, strain bim1, stronger effect = lower value 0.981 | locus YER111C, strain swi4, stronger effect = lower value 0.965 | locus YGL167C, strain pmr1, stronger effect = lower value 0.975 | locus YGL173C, strain kem1, stronger effect = lower value 0.962 | locus YGL227W, strain vid30, stronger effect = lower value 0.987 | locus YGL240W, strain doc1, stronger effect = lower value 0.928 | locus YHR013C, strain ard1, stronger effect = lower value 0.902 | locus YHR027C, strain rpn1, stronger effect = lower value 0.965 | locus YHR030C, strain SLT2, stronger effect = lower value 0.96 | locus YHR079C, strain IRE1, stronger effect = lower value 0.973 | locus YHR142W, strain chs7, stronger effect = lower value 0.923 | locus YJL092W, strain hpr5, stronger effect = lower value 0.961 | locus YJL095W, strain BCK1 (second series), stronger effect = lower value 0.979 | locus YJL095W, strain BCK1, stronger effect = lower value 0.982 | locus YJL115W, strain asf1, stronger effect = lower value 0.969 | locus YJL129C, strain trk1, stronger effect = lower value 0.965 | locus YJL154C, strain vps35, stronger effect = lower value 0.987 | locus YJL166W, strain qcr8, stronger effect = lower value 0.94 | locus YJL187C, strain SWE1, stronger effect = lower value 0.979 | locus YJR066W, strain TOR1, stronger effect = lower value 0.926 | locus YKL160W, strain elf1, stronger effect = lower value 0.968 | locus YKR026C, strain gcn3, stronger effect = lower value 0.977 | locus YKR091W, strain srl3, stronger effect = lower value 0.985 | locus YLL001W, strain dnm1, stronger effect = lower value 0.984 | locus YLL026W, stronger effect = lower value 0.972 | locus YLL041C, strain sdh2, stronger effect = lower value 0.961 | locus YLR027C, strain aat2, stronger effect = lower value 0.928 | locus YLR113W, strain HOG1, stronger effect = lower value 0.967 | locus YLR221C, strain rsa3, stronger effect = lower value 0.908 | locus YLR258W, strain gsy2, stronger effect = lower value 0.961 | locus YLR262C, strain YPT6 (second series), stronger effect = lower value 0.884 | locus YLR320W, strain mms22, stronger effect = lower value 0.947 | locus YLR342W, strain FKS1, stronger effect = lower value 0.961 | locus YLR357W, strain rsc2, stronger effect = lower value 0.983 | locus YLR370C, strain arc18, stronger effect = lower value 0.977 | locus YLR384C, strain iki3, stronger effect = lower value 0.992 | locus YML120C, strain ndi1, stronger effect = lower value 0.975 | locus YMR125W, strain sto1, stronger effect = lower value 0.899 | locus YMR129W, stronger effect = lower value 0.981 | locus YMR205C, strain PFK2, stronger effect = lower value 0.988 | locus YMR231W, strain pep5, stronger effect = lower value 0.942 | locus YNL183C, strain NPR1, stronger effect = lower value 0.955 | locus YNL209W, strain ssb2, stronger effect = lower value 0.986 | locus YNL248C, strain rpa49, stronger effect = lower value 0.906 | locus YNL322C, strain KRE1 (second series), stronger effect = lower value 0.985 | locus YNR049C, strain mso1, stronger effect = lower value 0.977 | locus YOR001W, strain rrp6, stronger effect = lower value 0.922 | locus YOR070C, strain gyp1, stronger effect = lower value 0.962 | locus YOR080W, strain dia2, stronger effect = lower value 0.986 | locus YOR083W, strain WHI5, stronger effect = lower value 0.98 | locus YOR106W, strain vam3, stronger effect = lower value 0.896 | locus YOR231W, strain MKK1, stronger effect = lower value 0.967 | locus YOR265W, strain rbl2, stronger effect = lower value 0.965 | locus YOR270C, strain vph1, stronger effect = lower value 0.845 | locus YOR290C, strain snf2, stronger effect = lower value 0.939 | locus YPL051W, strain arl3, stronger effect = lower value 0.928 | locus YPL078C, strain atp4, stronger effect = lower value 0.972 | locus YPL106C, strain sse1, stronger effect = lower value 0.911 | locus YPL240C, strain hsp82, stronger effect = lower value 0.976 | locus YPL256C, strain CLN2, stronger effect = lower value 0.928
